Source: PubChem BioAssay (several laboratories)
Rows were chosen to be rich in hits. Some 2.4% of all compounds tested hit in one or more screens of this group.
NOD2 RIPK2 PPI – NOD2-RIPK2 binding disruptors in cells, primary screen, fluorescence, CHO cells, BLA complementation; Receptor-interacting serine/threonine-protein kinase 2 (Homo sapiens), O43353; CCF4 ratio; inhibition, % at 4.98 µM; 360,000 tested, 0.38% active; AID 624267, 2012; in the data active means inhibition above about 21%;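 further: 0% = vehicle only and 100% = reference blocker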
TLR9-MyD88 block – inhibitors of TLR9-MyD88 association in cells, primary screen, cell-based, CHO, BLA complementation, fluorescence | Toll-like receptor 9 (Homo sapiens) + Myeloid differentiation primary response protein … | AID 504734, 2011 | inhibition, % at 4.98 µM | CCF4 FRET ratio | 340,000 tested, 0.21% active;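 active means inhibition above the mean over all tested compounds plus 3 SD, cut at about 21% in these data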;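 further: 0% = DMSO only wells and 100% = clavulanate BLA inhibitor control wells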
HSF1 activator – HSF-1 activators, primary screen, NIH3T3-HGL cells, MG132 stress, luminescence, single point | NIH3T3-HGL HSF-1 luciferase reporter, 8 h; 100% = twice DMSO control signal | activation, % at 9 µM | 300,000 tested, 1.7% active | AID 504408, 2011;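 active means mean replicate activation of at least 50% with a set share of replicates each reaching 50%; inconclusive means only one of those two conditions met; inactive means mean below 50% and too few replicates reaching it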;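 further: 0% = median of the neutral control wells and 100% = twice that signal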
TLR4-MyD88 BLA – inhibitors of TLR4-MyD88 association in cells, primary screen, cell-based, HeLa CL3-4, BLA complementation, FRET ratio. Toll-like receptor 4 (Homo sapiens) + Myeloid differentiation primary response protein …. HeLa CL3-4 TLR4/MyD88 BLA complementation. inhibition, % at 8.4 µM. 200,000 tested, 0.18% active. AID 861, 2007; in the data active means inhibition above about 25%;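 further: 0% = vehicle and 100% = reference inhibitor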
HSF1 inhib – HSF1 inhibitors in luciferase reporter cells, primary screen, cell-based, NIH3T3, luminescence; NIH3T3-HGL HSE-luciferase, MG132-induced, luminescence 8 h; active compounds read low; AID 2098, 2009; activity change, negative = inhibition, % at 7.5 µM (by protocol); 300,000 tested, 0.77% active;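 active means more than half of replicate wells show activity change below -50%, luminescence cut by over half; inconclusive means some wells, but at most half, below -50%; inactive means no replicate well below -50%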;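 further: luciferase reports HSF-1 transcriptional activity via heat shock element; 0% = median of DMSO wells and -100% = zero luminescence signal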
An asterisk follows results filed as active; ? = inconclusive; nt = no result shown.

SMILES | NOD2 RIPK2 PPI | TLR9-MyD88 block | HSF1 activator | TLR4-MyD88 BLA | HSF1 inhib
CCC(C)n1c(C)cc(=O)n1C(C)CC (centres undefined) | -2 | 0 | nt | nt | nt
COc1cc(C(=O)NCCSc2ccc(F)cc2)cc(OC)c1OC | -9 | -10 | 66* | nt | 16
Cc1ccc(NC(=O)c2cccc(NC(=O)/C=C/c3ccco3)c2)cc1C | -13 | 1 | 73* | 7 | 40
C[C@H](CO)N1C[C@H](C)[C@H](CN(C)C(=O)Nc2ccc(-c3cccs3)cc2)OCc2cnnn2CCCC1=O | 0 | -9 | nt | nt | nt
CN(c1ccccc1)c1nc(N)c([N+](=O)[O-])c(N2CCCCCC2)n1 | 6 | 2 | 78* | nt | 51
O=c1[nH]c2ccccc2nc1/C=C/c1ccc(F)cc1 | -4 | 2 | 41 | -1 | 27
Cc1nn(Cc2ccccc2Cl)c(C)c1C(=O)NCC(c1cccs1)N1CCOCC1 (centres undefined) | 2 | 11 | 14 | nt | 0
Cc1ccc(C(=O)NCCN2CCC(n3c(=O)[nH]c4ccccc43)CC2)cc1F | -7 | nt | nt | nt | nt
CC(=O)Nc1ccc(C2=NN(Cc3nnc(-c4ccccc4)o3)C(=O)SC2)cc1 | -2 | -4 | 88* | -1 | 41
COc1ccc(CN2CCN(C(=O)c3ccccc3C(=O)c3ccccc3)CC2)cc1OC | -3 | 2 | nt | nt | nt
Cc1ccc2nsnc2c1NS(=O)(=O)c1c(C)ccc2nsnc12 | 3 | -2 | -3 | 5 | -8
COc1ccc(Nc2nc(NCc3ccco3)nc(N)c2[N+](=O)[O-])cc1 | -8 | nt | 66* | nt | 24
COc1ccccc1NC(=O)CN1C(=O)CC(C)S(=O)(=O)c2ccccc21 (centres undefined) | 6 | 7 | -13 | nt | -4
COc1cc(OC)c(N2CC(C(=O)NCCC3=CCCCC3)CC2=O)cc1Cl (centres undefined) | -2 | -7 | nt | nt | nt
COc1ccc(C(C)NC(=O)c2ccncc2)cc1OC (centres undefined) | -9 | -10 | 1 | nt | 1
O=C(NC(=S)N1CCc2ccccc21)c1ccccc1Br | -3 | 1 | 57* | 9 | 44
Cc1ccc(C(=O)Nc2cccc(C(=O)O)c2)cc1 | nt | nt | -72 | 12 | -72*
COc1ccc(C2CC(c3ccc4ccccc4c3OC(C)=O)=NN2C(C)=O)cc1 (centres undefined) | 2 | -12 | 94* | nt | 56
Cc1cccc(C(=O)OC(C)C(=O)N2CCc3ccccc3C2)c1C (centres undefined) | 4 | 11 | nt | nt | nt
COC(=O)c1ccc(NC(=O)Nc2ccccc2C)cc1 | -7 | -5 | 18 | -7 | 15
Nc1c(C(=O)Nc2ccccc2)sc2nc3c(c(-c4ccco4)c12)CCCC3 | 9 | 13 | 11 | 19 | 24
COc1ccc(NS(=O)(=O)c2cc(NC(=O)c3cccc(OCc4c(C)noc4C)c3)ccc2OC)cc1 | -2 | -5 | 57* | 12 | 18
N=c1c2c(-c3ccccc3)c(-c3ccccc3)n(Cc3ccco3)c2ncn1CCCN1CCOCC1 | 4 | 10 | 102* | 6 | 49
CC(=O)/C(=N\Nc1ccc(Cl)cc1)Sc1nnc(-c2ccccc2)n1-c1ccccc1 | -1 | 3 | -62 | 11 | -55*
COc1ccc(/C=N/N=C2/SCC(=O)N2Cc2ccccc2)cc1 | -7 | 3 | 66* | nt | 35
SMILES | NOD2 RIPK2 PPI | TLR9-MyD88 block | HSF1 activator | TLR4-MyD88 BLA | HSF1 inhib
Cc1ccc2cc(NC(=O)C3(C)CCN(C)C3)ccc2n1 (centres undefined) | -13 | nt | nt | nt | nt
CC(C)(C)c1ccc(/C=C(\C#N)C(=O)Nc2ccccn2)cc1 | -16 | 5 | -69 | nt | -59*
CC(=O)CCSc1ncnc2sc(-c3ccccc3)cc12 | -7 | 0 | 16 | nt | 3
COc1cc(/C=C2/S/C(=N/S(=O)(=O)c3ccccc3)NC2=O)c([N+](=O)[O-])cc1OC | -7 | -4 | 9 | 5 | 1
CCCOc1ccc(C(=O)Nc2ccccc2[N+](=O)[O-])cc1 | -5 | 1 | 59* | 4 | 35
O=C(c1ccc([N+](=O)[O-])s1)N1CCN(c2cccc(Cl)c2)CC1 | 2 | 4 | -59 | -5 | -52*
NC(=S)N=Nc1c(O)n(Cc2ccccc2)c2ccccc12 | -8 | 2 | 0 | -15 | -1
Cc1occc1C(=O)O/N=C(\N)c1ccccc1 | -11 | nt | 33 | nt | 21
COc1ccc(OC(C)C(=O)N2CCC(C)CC2)cc1 (centres undefined) | 1 | 7 | -73 | 16 | -66*
CCc1cc(C(c2ccc(OC)c(OC)c2)N2CCOCC2)c(NC(=O)c2ccccc2)s1 (centres undefined) | -5 | 4 | ? | 3 | 25
O=C(Cc1ccc(Cl)cc1)Nc1ccc(N2CCN(C(=O)c3ccco3)CC2)cc1 | -1 | -9 | 80* | 11 | 41
Cc1ccc(C)c(S(=O)(=O)c2c(N)n(/N=C/c3ccco3)c3nc4ccccc4nc23)c1 | -8 | -2 | 52* | 1 | 25
CCN1CCN(c2nc3c(C)cccn3c(=O)c2/C=C(\C#N)C(=O)NCCOC)CC1 | -2 | -7 | -7 | nt | -8
Cc1cccc(NC(=O)CCc2c(C)nn(-c3ccc(N4CCCCC4)nn3)c2C)c1 | 13 | 7 | 64* | nt | 32
Cc1ccc(C(=O)/C=C/c2c[nH]c3ccccc23)cc1 | 25* | 16 | 40 | 25 | 14
O=C(CCc1nnc(CCCc2ccccc2)o1)NC(C1CC1)C1CC1 | -8 | 5 | 65* | 10 | 35
CCOC(=O)c1c(NC(=O)CSc2ncnc3ccccc23)sc(C(C)=O)c1C | -3 | -5 | 78* | 0 | 35
O=C(c1ccccc1)N1C(=O)C(c2ccccc2)Oc2ccccc21 (centres undefined) | -9 | -6 | -6 | nt | 2
O=C(Nc1ccccc1[N+](=O)[O-])c1cccc(N2C(=O)CCC2=O)c1 | -12 | 3 | 54* | nt | 18
CCOC(=O)C1=C(CSc2nc3c(cc2C#N)CCC3)OC(N)=C(C#N)C1c1ccccc1 (centres undefined) | -1 | -56 | 18 | -5 | 17
Cc1c(/C(O)=C2\C(=O)C(=O)N(CCN(C)C)C2c2ccccc2)cnn1-c1ccccc1 (centres undefined) | 4 | -2 | -63 | nt | -63*
Cn1nnc2c[n+](CC(=O)c3ccc4ccccc4c3)cc(Br)c21 | 15 | 9 | 93* | nt | 41
CCOc1ncccc1C(=O)OCC(=O)NCCCc1ccccc1 | 0 | 1 | nt | nt | nt
O=C(CCC(=O)N1CCN(S(=O)(=O)c2ccc([N+](=O)[O-])cc2)CC1)N1CCOCC1 | -12 | -5 | 4 | nt | 4
O=C(O)CCSc1ncnc2sc(-c3ccccc3)cc12 | -3 | -3 | -65 | nt | -64*
CCC(C)NCC(O)COCc1ccc(Cl)cc1 (centres undefined) | -17 | -12 | -6 | -3 | -3
CCCCC[C@@H](C)N1C[C@H](COCc2ccccc2)Oc2cc(N3CCC[C@H]3COC)ccc2S1(=O)=O | -8 | nt | nt | nt | nt
Cn1c(=O)c2c(nc(Oc3cccc(O)c3)n2C)n(C)c1=O | 12 | -4 | -80 | nt | -77*
